# Hits are enriched below; roughly 2.9% of the tested compounds scored in any of these assays.
# S1P4 agonist: S1P4 receptor agonists, primary screen, cell-based; Sphingosine 1-phosphate receptor 4 (Homo sapiens), O95977; S1P4-expressing cell line, agonist reporter assay; AID 1509, 2009; activation, % at 4.98 µM; 220,000 compounds, 0.35% hits; in the data active = activation above about 11%;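 also: 0% = DMSO vehicle and 100% = reference agonist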
# Target sequence (O95977 whole entry, looked up): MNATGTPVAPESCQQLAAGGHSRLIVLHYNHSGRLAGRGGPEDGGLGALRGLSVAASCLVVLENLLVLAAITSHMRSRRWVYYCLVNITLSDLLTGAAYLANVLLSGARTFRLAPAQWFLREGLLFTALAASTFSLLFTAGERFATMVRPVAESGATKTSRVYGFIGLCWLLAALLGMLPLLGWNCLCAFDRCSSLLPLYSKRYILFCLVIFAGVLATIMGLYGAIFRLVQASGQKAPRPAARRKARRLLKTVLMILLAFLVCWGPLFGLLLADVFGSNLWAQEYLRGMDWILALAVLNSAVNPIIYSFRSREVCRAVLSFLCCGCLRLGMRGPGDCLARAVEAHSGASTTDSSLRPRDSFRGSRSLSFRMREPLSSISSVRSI
# HSF1 inhib: HSF1 inhibitors in luciferase reporter cells, primary screen, cell-based, NIH3T3, luminescence; NIH3T3-HGL HSE-luciferase, MG132-induced, luminescence 8 h; hits give low values; activity change, negative = inhibition, % at 7.5 µM (by protocol); 300,000 compounds, 0.77% hits;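 active = more than half of replicate wells show activity change below -50%, luminescence cut by over half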;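 also: luciferase reports HSF-1 transcriptional activity via heat shock element; 0% = median of DMSO wells and -100% = zero luminescence signal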
# HSF1 activator: HSF-1 activators, primary screen, NIH3T3-HGL cells, MG132 stress, luminescence, single point; AID 504408, 2011; NIH3T3-HGL HSF-1 luciferase reporter, 8 h; 100% = twice DMSO control signal; activation, % at 9 µM; 300,000 compounds, 1.7% hits;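 active = mean replicate activation of at least 50% with a set share of replicates each reaching 50%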;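 also: 0% = median of the neutral control wells and 100% = twice that signal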
# Hsp70 activator: Hsp70 transcriptional activators, primary screen, cell-based, HeLa, Hsp70 promoter luciferase, luminescence, 10 µM. 200,000 compounds, 0.04% hits. HeLa Hsp70 promoter luciferase reporter; scaled: vehicle 0, proteasome-inhibitor control 100%. activation, % at 10 µM;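 active = activation above the mean across all tested compounds plus 3 SD, cutoff set per campaign, cut at about 5.5% in these data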;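 also: 100% = MG132 at 30 µM as the positive control and 0% = DMSO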
# S1P4 antag: S1P4 receptor antagonists, primary screen, cell-based; S1P4-expressing cells, antagonist mode, reporter read-out; 220,000 compounds, 0.26% hits; inhibition, % at 4.98 µM; in the data active = inhibition above about 29%;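 also: 0% = wells stimulated with agonist and 100% = vehicle wells without agonist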
# S1P3 antagonist: S1P3 receptor antagonists, primary screen, cell-based; CHO S1P3 NFAT-BLA reporter, FRET fluorescence, antagonist mode; inhibition, % at 4.98 µM; 170,000 compounds, 0.27% hits;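 active = inhibition above the plate cutoff, the mean inhibition of test wells on that plate plus 3 SD, cut at about 28% in these data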;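 also: cells challenged with S1P at its EC80 of 0.8 µM; blue over green emission ratio from cleaved BLA substrate after 4 h stimulation; 0% = S1P-stimulated wells and 100% = unstimulated DMSO-only wells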
# * marks the source's active call; other numbers are inactive results; . = no result given.
SMILES,S1P4 agonist,HSF1 inhib,HSF1 activator,Hsp70 activator,S1P4 antag,S1P3 antagonist
Cc1cc(F)c(F)c(C(=O)N2CCOCC2)c1Cl,-1.8,15.9,61.8*,-0.2,-22.8,.
S=c1[nH]c(-c2ccc(Br)cc2)cn1CCc1ccccc1,0.0,26.2,62.0*,-0.5,5.5,1.9
c1ccc(CNc2nc3ccccc3[nH]2)cc1,0.2,20.3,27.2,0.1,10.0,.
Cc1cc(Cl)c2oc(C(=O)N(C)CCc3cnn(C)c3)c(C)c2c1,.,22.1,24.8,.,.,.
COCCOC(=O)c1c(NC(=O)CSc2cccc[n+]2[O-])sc(C(N)=O)c1C,-0.6,34.1,72.0*,-0.4,2.4,7.2
CC(=O)c1c(C)oc2ccc(NS(=O)(=O)c3ccc(C)cc3)cc12,.,9.9,14.8,.,.,.
O=C(CSC(=S)N1CCCCC1)Nc1ncc2c(n1)CCCC2=O,1.5,-52.1*,-58.8,.,9.2,2.6
O=C(NCc1ccc(Cl)cc1)c1cccc2c1C(=O)N(CC1CCCO1)C2 (stereo not given),.,-2.8,-0.9,.,.,.
Cc1ccc(/C=N/NC(=O)COc2ccc(Cl)c(C)c2)o1,.,6.8,15.3,.,.,.
O=C1/C(=C\c2c(NCCOCCO)nc3ccccn3c2=O)SC(=S)N1Cc1ccco1,.,-2.5,-13.9,.,.,.
COc1cc(NC(C(=O)Nc2cccc(C(C)=O)c2)c2ccccc2)cc(OC)c1OC (stereo not given),0.1,10.3,24.2,-0.1,-15.6,-13.0
COc1cc(/C(C)=N/NC(=O)Cc2c(C)[nH][nH]c2=O)ccc1O,2.5,4.6,17.4,-0.3,-17.2,-20.5
O=C(/C=C/c1nc2ccccc2s1)N1CCCCCC1,-0.2,32.3,75.0*,-0.2,0.0,1.0
Cc1ccccc1NC(=O)COC(=O)Cc1ccsc1,0.8,8.2,42.2,-0.2,-12.2,-6.3
O=C(COc1ccc(Cl)cc1Cl)N/N=C/c1ccc(OC2OC(CO)C(O)C(O)C2O)cc1 (stereo not given),-0.2,-2.6,-6.8,.,-6.9,7.5
CC(C)c1ccc(/C=N/NC(=O)c2cccc(Cl)c2)cc1,0.8,35.8,55.1*,0.4,1.8,15.6
COc1ccc(CCN2CC(C(=O)NCc3cc(C)on3)CCC2=O)cc1 (stereo not given),.,30.4,74.1*,.,.,.
O=C(c1cn(CC(=O)N2CCCCC2)c2ccccc12)C1CC1,0.3,37.7,61.6*,0.1,0.7,10.6
O=C(COC(=O)c1cc[n+]([O-])cc1)Nc1cc([N+](=O)[O-])ccc1Cl,.,-7.8,-10.5,.,.,.
Cn1cc(C(C[N+](=O)[O-])c2ccccc2)c2ccccc21 (stereo not given),.,0.8,8.9,.,.,.
c1ccc(-c2nc3ccccc3c3nncn23)cc1,0.7,-59.2*,-69.8,0.0,-5.1,-3.2
O=C(Nc1ccc(-n2ccnc2P(=O)(O)c2ccccc2)cc1)c1ccccc1Cl,-1.3,-55.0*,-65.6,0.0,-6.5,.
Cc1cc(C)c(NC(=O)C2=COCCO2)c(C)c1,.,1.4,12.1,.,.,.
Cc1ccc(NC(=O)c2cc(NC(=O)/C=C\C(=O)O)ccc2N2CCCCC2)cc1,.,-2.9,-4.0,.,.,.
C#CCn1c(=NC(=O)c2sc3ccccc3c2Cl)sc2cc(S(N)(=O)=O)ccc21,0.9,-4.4,4.4,-0.4,0.8,-9.9
COC(=O)c1ccc(CSc2ccc3nnc(-c4ccc(OC)c(OC)c4)n3n2)o1,.,4.4,10.5,.,.,-9.0
CCN(CC)C(=O)CSc1ncnc2sc(C)c(C)c12,0.8,8.0,51.6*,0.1,-16.8,-14.6
Cc1oc2ccc(NS(=O)(=O)c3ccc(C(C)(C)C)cc3)cc2c1C(=O)Nc1ccccc1,-1.0,17.6,60.8*,0.0,-1.4,.
Cc1ccc(/C=C2\OC(=O)c3ccccc32)cc1,-2.1,48.3,59.3*,-0.1,6.8,.

# From PubChem BioAssay
